Screens as filed in PubChem.
Mdm2 MdmX PPI = inhibitors of human Mdm2/MdmX interaction. O15151+Q00987. SaOS-2 split-luciferase Mdm2/MdmX complementation, luminescence. inhibition, % at 8 µM. 3% of 330,000 active. AID 485346;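 active means inhibition of at least 50% at 8 µM in the primary screen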
Jurkat NFkB inh = inhibitors of the PMA/ionomycin-induced NF-kB reporter in Jurkat cells; PMA/ionomycin-induced NF-kB luciferase reporter, luminescence; inhibition, % at 4 µM; 0.53% of 330,000 active; AID 435003; in the data active means inhibition above about 50%
Gli-Sufu antag = antagonists of Gli-Sufu signaling; Sufu-KO-LIGHT fibroblasts, Gli luciferase reporter luminescence; AID 588413; inhibition, % at 5 µM; 0.74% of 340,000 active;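 active means inhibition above about 55%, limit read from the data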;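 further: 0% = DMSO-treated cells and 100% = wells with medium but no cells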
aSyn UTR inh = 5' untranslated region of α-synuclein, MLPCN primary screen. inhibition, % (tested at 7.5 µM). alpha-synuclein 5'UTR reporter, inhibitor activity. 0.82% of 300,000 active; in the data active means inhibition above about 60%; inconclusive means no clear call, values can overlap the other calls;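 further: H4 neuroglioblastoma cells stably carrying SNCA 5'UTR luciferase fusion; 0% = DMSO wells and 100% = positive control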
KLF5 inhibitor = inhibitors of KLF5 expression; DLD-1 KLF5 promoter-luciferase reporter, luminescence; inhibition, % at 5 µM; 0.23% of 290,000 active;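 active means inhibition above a per-plate limit of that plate's mean compound inhibition plus 3 SD, cut at about 60% in these data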;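 further: 0% = DMSO wells and 100% = LY294002 at 200 µM; higher means less KLF5 promoter-driven luciferase light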
697 NFkB inh = inhibitors of the PMA/ionomycin-induced NF-kB reporter in 697 B cells. 697 B-cell NF-kB luciferase reporter, 16 h. inhibition, % at 4 µM. 0.33% of 330,000 active. AID 435022; in the data active means inhibition above about 35%
697 NFkB conf = lowers PMA/ionomycin-induced NF-kB signal in 697 B cells; inhibition, % at 4 µM; shares compounds with 697 NFkB inh; AID 449746; 697 B-cell NF-kB luciferase, 16 h; 35% of 2,000 active; in the data active means inhibition mostly above about 28%, no sharp cut-off; inactive means mostly below about 22%
Mdm2-MdmX conf = confirmation of human Mdm2/MdmX interaction inhibitors. shares compounds with Mdm2 MdmX PPI. Mdm2-MdmX binding, luminescent assay. inhibition, % at 8 µM. 55% of 10,000 active. AID 489028; in the data active means inhibition above about 40%
Full FLuc ctr = inhibits full-length luciferase, flagging false Mdm2/MdmX hits; shares compounds with Mdm2 MdmX PPI; SaOS-2 full-length luciferase counterscreen, luminescence; inhibition, % at 8 µM; 77% of 6,200 active;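 active means mean inhibition at 8 µM reaching about 37%, which flags the compound as non-specific, limit read from the data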;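 further: p53-null SaOS-2 cells with luciferase driven by a doxycycline-inducible promoter; compound on cells about two nights before reading with doxycycline added after day one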
Starred values were filed as active, the others as inactive; i = inactive; ? = inconclusive; · = not tested or not shown. The list is not random: actives were taken first. Their share in the collection is about 4.1%.

SMILES | Mdm2 MdmX PPI | Jurkat NFkB inh | Gli-Sufu antag | aSyn UTR inh | KLF5 inhibitor | 697 NFkB inh | 697 NFkB conf | Mdm2-MdmX conf | others
COc1ccc(C(=O)O/N=C(/C(N)=O)P(=O)(OC(C)C)OC(C)C)cc1 | 7.7 | -10.7 | 13.3 | -19.3 | 0.7 | -9.5 | · | ·
COc1cc2c(cc1OC)CN(c1ccc([N+](=O)[O-])c(C(F)(F)F)c1)CC2 | 58.6* | 9.1 | 26.1 | -2.8 | 8.9 | 6.7 | · | -1.6
Cc1nc2ncnn2c(C)c1CCC(=O)N1CCC2(CC1)OCCO2 | 4.9 | 6.5 | 3.9 | 4.0 | -11.7 | 19.7 | · | ·
C[C@H]1CCC[C@@H](O)CCC/C=C/c2cc(O)cc(O)c2C(=O)O1 | 39.7 | 10.0 | 2.2 | -170.2 | -1.6 | 42.7* | 12.7 | ·
COC(=O)C1=C(c2ccc(-c3ccccc3)c(F)c2)C[C@@H]2CC[C@H]1N2C(=O)N1CCCC1 | -5.4 | 22.2 | 26.2 | · | · | 46.3* | 61.9* | ·
Cc1cc(OCC(=O)N2CCC(C(N)=O)CC2)c2c3c(c(=O)oc2c1)CCCC3 | 5.7 | -8.3 | 4.8 | 14.7 | -1.4 | 41.6* | 29.7* | ·
Cc1nc2cc(-c3ccccc3)nn2c(C)c1CCC(=O)N1CCC2(CC1)OCCO2 | 21.8 | 13.5 | 11.2 | 79.3* | 0.1 | 42.7* | 45.6* | ·
CCCC(C)C1(CC)C(=O)NC(=O)N=C1N (stereo not given) | 4.2 | -12.8 | 1.1 | 0.5 | -19.9 | -4.7 | · | ·
CCn1c(=O)cc(SCC(=O)N2CCC3(CC2)OCCO3)c2ccccc21 | 53.0* | 13.1 | 34.1 | -33.5 | 1.1 | 62.0* | 39.6* | 38.6
CCCCCn1c(=O)c(C(=O)Nc2cnccn2)c(O)c2ccccc21 | 52.2* | 9.5 | 63.3* | 98.1* | -9.4 | -16.1 | · | 47.5* | Full FLuc ctr=51.0*
CCCCn1c(=O)c(C(=O)NCc2ccccc2)c(O)c2ccccc21 | 18.5 | -8.6 | 4.3 | 18.4 | 5.1 | -3.3 | · | ·
C/C(=C\c1ccc(N(C)C)cc1)[N+](=O)[O-] | 100.3* | 19.4 | -0.1 | -8.4 | -6.2 | 38.1* | 12.1 | 31.1
CN(C)c1cccc2c(C#N)ccc(N(C)C)c12 | 3.0 | 15.6 | -6.3 | 18.8 | -20.2 | 39.0* | -12.7 | ·
O=P(Nc1ccccc1)(Nc1ccccc1)Oc1cccc(Cl)c1 | -11.2 | 1.3 | 4.1 | -14.2 | 1.2 | -0.9 | · | ·
Cc1cc([N+](=O)[O-])c2ccccc2[n+]1[O-] | 98.7* | 25.0 | 16.5 | 126.7* | 71.1* | 12.6 | · | 100.1* | Full FLuc ctr=51.5*
O=C1NC(=O)N(Cc2ccccc2)C(=O)/C1=C\C=C\c1ccco1 | 66.4* | 5.1 | -1.9 | -222.0 | -19.6 | 1.7 | · | 12.9
Cc1ccc2c(c1)C1CN(C)CCC1N2C(=O)c1cccnc1Cl (stereo not given) | 12.2 | 6.3 | 3.6 | 21.9 | -31.3 | 5.8 | · | ·
Cc1cccc(N2C(=O)NC(=O)/C(=C/c3ccc([N+](=O)[O-])o3)C2=O)c1 | · | · | -9.2 | · | -10.2 | · | · | ·
CCCCCCCn1c(=O)c(C(=O)Nc2cnccn2)c(O)c2ccccc21 | 64.8* | 11.0 | 31.4 | 44.1 | -35.6 | 17.0 | · | 42.9* | Full FLuc ctr=43.9*
N#CCCn1cc(C(=O)Nc2ccccc2Cl)c(-c2ccc(F)cc2)n1 | -2.3 | -1.7 | -21.8 | -1.8 | -2.5 | 5.6 | · | ·
C[n+]1c(-c2ccccc2)cc(CCCCc2cc(-c3ccccc3)[n+](C)c(-c3ccccc3)c2)cc1-c1ccccc1 | 63.7* | 15.8 | 13.9 | · | -4.3 | 8.7 | · | 32.3
COC(=O)c1ccccc1-n1c(C)nc2ccccc2c1=O | 17.1 | -0.8 | -3.7 | · | -7.4 | -12.7 | · | ·
COC(=O)C1=C(c2ccc(F)cc2OCc2ccccc2)C[C@@H]2CC[C@H]1N2C(=O)N1CCCCC1 | 4.3 | -2.8 | 12.7 | · | · | 0.6 | · | ·
COC(=O)C1=C(c2ccc(-c3ccccc3)c(F)c2)C[C@@H]2CC[C@H]1N2C(=O)N1CCCCC1 | 13.3 | 23.5 | 37.0 | · | · | 31.6 | · | ·
CNC(=O)Oc1cccc(-c2cn3cc(Cl)ccc3n2)c1 | -221.5 | -87.5 | -100.8 | ? | 8.9 | -292.8 | -222.4 | ·
SMILES | Mdm2 MdmX PPI | Jurkat NFkB inh | Gli-Sufu antag | aSyn UTR inh | KLF5 inhibitor | 697 NFkB inh | 697 NFkB conf | Mdm2-MdmX conf | others
Cc1ccccc1[N+](=O)[O-] | -11.7 | 10.5 | 13.6 | · | · | 8.5 | · | ·
CN(C)c1ccc2c(c1)N=C(c1ccco1)OP2(=S)N1CCOCC1 (stereo not given) | -16.7 | -36.2 | -12.1 | -129.7 | -18.4 | -16.3 | · | ·
C=CC1CN2CCC1CC2C(OC(C)=O)c1ccnc2ccc(OC)cc12 (stereo not given) | 26.4 | 4.5 | 11.2 | -12.2 | -7.1 | 0.9 | · | ·
C=CCn1c(O)c(C(C)=NC(C)c2ccccc2)c(=O)[nH]c1=O (stereo not given) | 49.0 | -1.9 | 10.4 | -5.1 | 12.3 | 41.1* | 30.1* | ·
O=P(Oc1ccc(-c2ccccc2)cc1)(N1CC1)N1CC1 | · | · | 9.3 | · | · | · | · | ·
CCCC12CN3CC(CCC)(CN(C1)C3c1ccccn1)C2=O (stereo not given) | 18.3 | 5.7 | 3.4 | 11.1 | -33.3 | -8.7 | · | ·
Oc1ccccc1-[n+]1c(-c2ccccc2)cc(-c2ccccc2)cc1-c1ccccc1 | 42.5 | 20.4 | 24.0 | -20.2 | · | -15.3 | · | ·
O=C1NC(=O)C(=Cc2cn(CCOc3ccc4c(c3)OCO4)c3ccccc23)C(=O)N1 | 59.3* | -1.4 | 9.6 | -5.1 | -50.8 | -61.4 | · | 23.6
C[C@]12CC[C@H]3C(CCC4(O)CC(O)CC[C@]34C=O)C1=CC[C@H]2c1ccc(=O)oc1 (stereo not given in full) | 32.8 | 26.1 | -3.7 | 81.5* | -30.9 | i | i | ·
O=c1[nH]c(O)c(/C=C2/C=CC(c3cc(Cl)ccc3Cl)=N2)c(=O)[nH]1 | 45.6 | 17.3 | 3.6 | -55.8 | -2.0 | 36.0* | 7.2 | ·
CC1=C2C(=O)C3C(CC=C4CC(O)CCC43C)C2CCC12OC1CC(C)CNC1C2C (stereo not given) | 24.3 | -7.3 | 18.6 | -7.5 | -27.0 | -7.9 | · | ·
Cc1ccc2c(c1)C1CN(C)CCC1N2C(=O)c1ccc(Br)o1 (stereo not given) | 17.5 | -7.6 | -16.7 | 29.9 | -19.1 | 8.2 | · | ·
C=C1C(=O)[C@@]23C[C@H]4[C@@H]5[C@@]6(C)CCC[C@@]57[C@@H]2[C@@H](O)[C@@H]1C[C@H]3[C@H]7N4C6 | 100.3* | 47.3 | -11.6 | -9.8 | · | 44.2* | 37.4* | 90.3* | Full FLuc ctr=51.9*
CC(=O)c1c(C)n(Cc2ccccc2Cl)c2ccc(O)cc12 | 52.2* | -7.8 | -6.0 | 26.9 | 6.6 | -7.9 | · | 38.3 | Full FLuc ctr=109.6*
